The source made the active and inactive calls. The calls were made as follows: active = hit-call score of the fitted dose curve at least 0.9, where 1 is the maximum; inactive = score below 0.9.
Each compound was assayed against human Serotonin Receptor 5-HT5A Agonism, HTR5A (gene 3361) (UniProt P47898) (assay: ERF_FR_GPCR_hHTR5A: Eurofins (ERF) G Protein-Coupled Receptor (GPCR) Radioligand Binding LeadHunter Assay for human Serotonin Receptor 5-HT5A Agonism).
Sequence of human Serotonin Receptor 5-HT5A Agonism, HTR5A (gene 3361) (P47898 whole entry, looked up): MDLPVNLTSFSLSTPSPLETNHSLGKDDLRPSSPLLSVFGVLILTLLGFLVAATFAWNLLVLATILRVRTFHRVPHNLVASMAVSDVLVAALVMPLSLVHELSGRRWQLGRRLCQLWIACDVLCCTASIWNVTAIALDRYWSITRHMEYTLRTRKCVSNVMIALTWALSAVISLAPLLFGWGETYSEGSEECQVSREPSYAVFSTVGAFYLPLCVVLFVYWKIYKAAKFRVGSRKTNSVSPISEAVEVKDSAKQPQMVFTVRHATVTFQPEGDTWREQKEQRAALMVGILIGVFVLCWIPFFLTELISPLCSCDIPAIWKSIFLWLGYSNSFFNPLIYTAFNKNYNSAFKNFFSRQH
Method: ERF_FR_GPCR_hHTR5A is a biochemical, single-readout assay that uses extracted gene-proteins in a cell-free assay. Measurements were taken 2 hour after chemical dosing in a 96-well plate. See 5-HT5A Human Serotonin GPCR Binding (Agonist Radioligand) Assay, Cerep.ERF_FR_GPCR_hHTR5A is an assay component calculated from the ERF_FR_GPCR_hHTR5A assay. It is designed to measure radioligand binding using a type of binding reporter as detected by scintillation counting with radiometry technology.Data from the assay component ERF_FR_GPCR_hHTR5A was analyzed at the assay endpoint, ERF_FR_GPCR_hHTR5A, in the positive analysis fitting direction relative to DMSO as the negative control and baseline of activity. Using a type of binding reporter, gain-of-signal activity can be used to understand changes in binding as they relate to gene HTR5A. To generalize the intended target to other relatable targets, this assay endpoint is annotated to the gpcr intended target family, where the subfamily is serotonin.
Human cells are incubated for 120 minutes at 37 C with [3H]LSD ligand (1.5 nM) and serotonin as control inhibitor. Test Sample Requirements: Minimum for 1) Screen: 60 ul of 10 mM stock -OR- 1 mg (pre-weighed) for 10 uM final testing. 2) Dose Response: 90 ul of 10 mM stock -OR- 1 mg (pre-weighed) for a top concentration at 10 uM.
With `O=C(/C=C/c1ccc(O)cc1)CC(=O)/C=C/c1ccc(O)cc1` the AC50 was 1680 nM (active).
